Sampled rows, rich in hits. Any-hit rate of the full collection: about 2.8%.
NCF1 inh: inhibitors of human p47phox binding | p47phox/p22phox peptide binding, fluorescence polarization, 2 h | actives 0.53% (n = 220,000) | inhibition, % at 24.7 µM | P14598;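 active = inhibition above about 30%, limit read from the data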;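 note: 0% = p47phox with labelled peptide and 100% = labelled peptide alone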
Furin inh: blocks human furin protease activity. P09958. purified furin, fluorogenic substrate cleavage. inhibition, % at 20 µM or 30 µM. actives 0.061% (n = 220,000). AID 463115; in the data active = inhibition above about 25%
Target sequence (P09958 108-714 limits assumed): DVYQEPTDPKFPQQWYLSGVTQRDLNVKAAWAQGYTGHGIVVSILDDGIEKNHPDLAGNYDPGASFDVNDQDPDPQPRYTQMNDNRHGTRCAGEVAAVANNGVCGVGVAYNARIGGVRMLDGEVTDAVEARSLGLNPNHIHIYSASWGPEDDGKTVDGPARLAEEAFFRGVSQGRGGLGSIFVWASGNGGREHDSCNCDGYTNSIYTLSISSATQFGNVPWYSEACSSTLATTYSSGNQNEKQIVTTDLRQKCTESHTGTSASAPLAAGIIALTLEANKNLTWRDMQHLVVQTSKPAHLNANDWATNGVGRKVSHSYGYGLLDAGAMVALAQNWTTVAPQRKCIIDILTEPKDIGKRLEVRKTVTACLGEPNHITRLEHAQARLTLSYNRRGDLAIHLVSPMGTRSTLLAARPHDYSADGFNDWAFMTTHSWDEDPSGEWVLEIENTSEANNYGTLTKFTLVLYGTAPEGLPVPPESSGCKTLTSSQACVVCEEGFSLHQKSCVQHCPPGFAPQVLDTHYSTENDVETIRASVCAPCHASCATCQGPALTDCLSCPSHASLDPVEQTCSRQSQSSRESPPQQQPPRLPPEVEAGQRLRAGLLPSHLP
HSV replic up: increases HSV replication in cells; actives 0.005% (n = 220,000); HSV replication augmentation in cells, fold increase; maximum fold increase; in the data active = maximum fold increase above about 1.5; tested in PC3 cells
Wee1 degr inh: human Wee1 degradation inhibition, primary screen; P30291; HeLa Luc-Wee1K328M stability, luciferase luminescence; 100% = proteasome inhibitor MG132 effect; reporter increase, % at 5 µM; actives 1.2% (n = 220,000);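 active = activation above the mean of all tested compounds plus 3 SD, set per screening run, cut at about 8.8% in these data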;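 note: cells exposed to compound for 20 h before luminescence read; 0% = DMSO alone and 100% = MG132 at 30 µM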
PGE2 EP2 inh: EP2 receptor (human) inhibition; P43116; C6 glioma cells expressing human EP2, cAMP TR-FRET; cells stimulated with saturating PGE2; inhibition, % at 25 µM; actives 0.52% (n = 260,000);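 active = percent inhibition above 40 after rounding to a whole number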;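 note: rat C6 glioma host cells with rolipram phosphodiesterase inhibitor present; the protocol text gives 20 µM as final concentration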
EP2 modulator: modulates human prostaglandin E2 receptor EP2 signaling; P43116; induction, % at 25 µM; AID 940; actives 0.83% (n = 260,000); EP2-expressing cells, cAMP HTRF FRET, PGE2 co-stimulation;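 active = compounds whose cAMP rise, as percent of the full-agonist control response, exceeds 60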;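 note: rat C6 glioma line stably carrying human EP2 under a CMV promoter; the protocol text gives 20 µM as final concentration; 100% = response of wells given 1 µM PGE2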
* marks the source's active call; other numbers are inactive results.

`CC(C)(C)N1C(=O)c2ccccc2NC(=O)N1Cc1ccccc1` gave NCF1 inh -10.4, Furin inh -14.9, HSV replic up inactive, Wee1 degr inh -1.1, PGE2 EP2 inh 11.5 and EP2 modulator 9.6.
`COCCNc1c2c(nc3c(-c4ccc(F)cc4)c(C)nn13)CCC2` gave EP2 modulator -20.3.
`CC(C)n1c(=O)[nH][nH]c1=S` gave NCF1 inh 43.5*, Furin inh -13.2, HSV replic up inactive, Wee1 degr inh 0.4, PGE2 EP2 inh 10.5 and EP2 modulator -18.1.
For COc1ccc(C(NC(=O)C2(c3ccccc3)CC2)c2nccn2C)cc1OC (centres undefined) the results were PGE2 EP2 inh 8.8 and EP2 modulator -31.1.
`CCCNC(=O)C1CCCN(S(=O)(=O)c2ccc(F)cc2)C1` (centres undefined) gave PGE2 EP2 inh 4.9 and EP2 modulator 9.5.
`Cc1ccc(-n2c(C)cc(C(=O)OCC(=O)N(CC(C)C)C3CCS(=O)(=O)C3)c2C)cc1` (centres undefined) gave NCF1 inh -16.6, Furin inh -16.4, HSV replic up inactive, Wee1 degr inh 15.9* and EP2 modulator 23.1.
Screening Cc1ccc(SC(c2ccc(C)cc2)C(Cn2cncn2)C(=O)c2ccccc2)cc1 (centres undefined) returned NCF1 inh 0.9, Furin inh -16.5, HSV replic up inactive, Wee1 degr inh 0.7, PGE2 EP2 inh 7.0 and EP2 modulator 28.5.
Screening COc1ccc(CCCc2nc3ccccc3[nH]2)cc1 returned NCF1 inh -6.5, Furin inh -13.2, HSV replic up inactive, Wee1 degr inh 9.9*, PGE2 EP2 inh 6.6 and EP2 modulator -58.7.
For CCOC(=O)N1CCN(C(=O)C2CCC(C(=O)N3CCN(C(=O)OCC)CC3)CC2)CC1 (centres undefined) the results were Furin inh -24.4 and Wee1 degr inh 9.5*.
Cc1ccc(-c2nc(NC(=O)c3ccco3)sc2C)cc1C was read as PGE2 EP2 inh 12.4 and EP2 modulator 0.5.
For C=CCn1c(SCc2ccc(C(=O)O)cc2)nc2sc(C)c(C)c2c1=O the results were NCF1 inh -17.4, Furin inh -15.3, HSV replic up inactive, Wee1 degr inh 0.9, PGE2 EP2 inh 14.8 and EP2 modulator 51.7.
`CCC(Sc1ncccc1C(=O)O)C(=O)N1CCCC1` (centres undefined) gave NCF1 inh -13.3, Furin inh 28.4*, HSV replic up inactive, Wee1 degr inh 2.0, PGE2 EP2 inh 5.2 and EP2 modulator 17.3.
Screening Cc1cccc(C)c1NC(=O)N1C(C(=O)O)CSC1C(=O)O (centres undefined) returned NCF1 inh 66.7*, Furin inh -0.6, HSV replic up inactive, Wee1 degr inh 0.0, PGE2 EP2 inh 2.9 and EP2 modulator 3.3.
For O=C(CNCC1CCCO1)Nc1ccccc1N1CCCCCC1 (centres undefined) the results were NCF1 inh -5.3, Furin inh -16.0, HSV replic up inactive, Wee1 degr inh 5.6, PGE2 EP2 inh 3.8 and EP2 modulator 62.0*.
O=C(COc1ccc2nsnc2c1)NCc1nc(-c2ccccc2)no1 was read as PGE2 EP2 inh 50.1* and EP2 modulator -50.9.
Screening CCN1C(=O)/C(=C2\SC(=S)N(NC(=O)c3ccccc3O)C2=O)c2ccccc21 returned NCF1 inh -5.0, Furin inh -2.7, HSV replic up inactive, Wee1 degr inh 0.6, PGE2 EP2 inh 8.8 and EP2 modulator -27.9.
`CCOC(=O)c1cc2c(ccn2C)n1Cc1ccccc1C` gave NCF1 inh -4.0, Furin inh -22.4, HSV replic up inactive, Wee1 degr inh -1.9, PGE2 EP2 inh 3.9 and EP2 modulator 62.0*.
For COc1ccc(C2/C(=C(/O)c3ccccc3)C(=O)C(=O)N2CC#N)c(OC)c1 (centres undefined) the results were PGE2 EP2 inh 10.3 and EP2 modulator 17.4.
`COc1ccc(OC)c(NC(=O)c2sc3nc4cc(C)cc(C)c4cc3c2N)c1` gave PGE2 EP2 inh 20.7 and EP2 modulator -17.3.
`O=C(NCCCN1CCCCCC1)c1ccc(CS(=O)(=O)Cc2ccccc2F)o1` gave NCF1 inh 89.0*, Furin inh -18.2, HSV replic up inactive, Wee1 degr inh 0.0, PGE2 EP2 inh 10.4 and EP2 modulator 20.2.
Screening Cc1cccc(NS(=O)(=O)c2cccs2)n1 returned NCF1 inh -5.2, Furin inh -26.6, HSV replic up inactive, Wee1 degr inh 0.4, PGE2 EP2 inh 8.5 and EP2 modulator 4.1.
`CC(C)c1ccc(/C=N/NC(=O)c2ccccc2Cl)cc1` gave NCF1 inh -3.1, Furin inh -17.6, HSV replic up inactive, Wee1 degr inh 8.9*, PGE2 EP2 inh 9.0 and EP2 modulator -2.7.

Bioassay records (PubChem BioAssay)
